Assay results from PubChem BioAssay AID624351 (Southern Research Specialized Biocontainment Screening …, 2012).
Hit rate of the full screen: of about 2,400 compounds, about 1,400 (58%) were called active. The set was probably picked from earlier hits. Some of the results follow. Values without a mark were called inactive.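 Rule for the calls: active = inhibition of 30% or more at any tested dose; inconclusive = primary hits over the limit that were never retested; inactive = the rest.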

Experiment: ADP Hunter readout inhibition without MgcRacGAP – biochemical, coupled enzyme counter-screen, artefact control for MgcRacGAP inhibitor project, dose response (AID 624351);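 note: signal is the ADP detection kit reading of free GDP without any GAP enzyme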;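 for inhibition: 0% = median positive control wells and 100% = median negative control wells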
Settings: fluorescence, no MgcRacGAP; series mostly up to 80 µM; inhibition: at the top concentration

SMILES | IC50 | inhibition [%]
O=C(Sc1n[nH]c(=O)[nH]c1=O)c1ccccc1 |  | -1.01
O=C1c2ccccc2C(=O)N1/N=C/c1ccc(O)c(O)c1 | 33.2 µM (active) | 
CCS(=O)(=O)c1cc([N+](=O)[O-])c(Sc2ccccc2N)s1 |  | 12.6
CC(=O)C1=C(S(=O)(=O)c2ccc(C)cc2)CS(=O)(=O)C1 |  | 6.22
COc1ccc(C)cc1NCc1cccc(OC)c1OC | 70.3 µM (active) | 
Cn1c(N2CCOCC2)c(/C=N/O)c2ccccc21 | 60.1 µM (active) | 
S=c1[nH]nc(Nc2ccccc2Cl)s1 | 51.9 µM (active) | 
NC1=NC(=O)S/C1=C\c1ccc(O)cc1 | 20.2 µM (active) | 
Cc1cccc(N2C(S)=C(C#N)C(=O)NC2c2cccs2)c1 (stereo not given) |  | 6.48
COCCCNC1=C(C#N)C(=O)NC(c2cccs2)S1 (stereo not given) |  | 0.96
CCOC(=O)C1=C(O)/C(=C\c2ccc(O)c(OCC)c2)N=C1C | 52.3 µM (active) | 
CC(C(=O)Nc1ccc2c(c1)OCO2)N1CCN(C)CC1 (stereo not given) |  | 26.4
COc1ccc(CN2CCN(Cc3ccccc3F)CC2)c(OC)c1 |  | 27.5
Nc1ccc2nc(C3CCCCC3)[nH]c2c1 | 71.9 µM (active) | 
C=CCNCC(O)COc1ccc(C(C)=O)cc1OC (stereo not given) |  | 13.1
N#CC1(Nc2ccc3c4c(cccc24)CC3)CCCCC1 | 24.3 µM (active) | 
CCOc1cc(/C=N/Nc2ncc(C)c(=O)[nH]2)ccc1O | 38.9 µM (active) | 
CC(C)(C)N1C(=O)c2ccc(C(=O)Nc3ccc(O)cc3)cc2C1=O | 29.7 µM (active) | 
CCCCN(C)C(=O)C1CCN(Cc2cccc(OCc3ccccc3)c2)CC1 |  | 12.6
C=CCNC(=O)CN1CCN(C(c2ccccc2)c2ccccc2)CC1 |  | 12.3
O=C(Nc1ccc(O)cc1)c1cc2ccccc2c(=O)s1 | 30.1 µM (active) | 
COc1ccc(/C=N/Nc2cc(C)nc3c(C)cccc23)cc1 |  | 9.08
C/C(=N\NC(=O)CSc1nc2ccccc2o1)c1ccc(O)cc1 | 68.9 µM (active) | 
Cc1c(N=Nc2ccc(O)cc2)c(=O)n(-c2ccccc2)n1C | 19.5 µM (active) | 
CCN1CCN(C(=S)NCC2CCCO2)CC1 (stereo not given) |  | 14.7
ON=C1c2ccccc2-c2ccc(O)cc21 | 36.5 µM (active) | 
C=CCN(CC=C)C(=O)C1CCN(Cc2ccc(OCc3ccccc3)cc2)CC1 |  | 13.8
Cc1ccc(NCCN(C)C)c2c(=O)c3cc(O)ccc3sc12 | 46.3 µM (active) | 

SMILES | IC50 | inhibition [%]
CN(C(=S)NC(=O)C1CC1)c1ccc(O)cc1 |  | 3.76
CSCCOC(=O)C1=C(C)Nc2ccc(C)cc2S1 | 35.6 µM (active) | 
O=C(N/N=C/c1ccc(O)c(O)c1)c1ccc(-n2cnnn2)cc1 | 18.7 µM (active) | 
O=C(CSc1ccc2ccccc2n1)N/N=C/c1ccc(O)cc1 | 73.6 µM (active) | 
Cc1[nH]c2ccccc2c1/C=N/Nc1nncn1N | 62.6 µM (active) | 
Cn1c(=O)[nH]c(N)c(Br)c1=O |  | 4.71
O=C1CSC(=S)N1Nc1ccccc1 | 68 µM (active) | 
CC1CN(CCCCOc2ccc(Cl)c3ccccc23)CC(C)O1 (stereo not given) |  | 11.3
O=C(CN1CCN(C/C=C/c2ccccc2)CC1)Nc1ccccc1C(=O)NC1CC1 |  | 13.6
Cn1c(-c2ccccc2)cnc1NCc1ccc(-c2ccccc2)cc1 |  | 25.8
C=CCNC(=S)N1CCN(Cc2ccc3c(c2)OCO3)CC1 |  | 15.3
COc1cc(/C=C2\SC(=S)N(NC(=O)c3cccc(O)c3)C2=O)ccc1O | 67.5 µM (active) | 
COc1ccc(/C=N/NC(=O)CN2CCCCCCC2)c(C)c1C |  | 13.6
O=C(NC(=S)Nc1ccc(O)cc1)C1CCCC1 | 31.8 µM (active) | 
CCOc1cc(/C=C2/NC(=O)N(Cc3ccccc3F)C2=O)ccc1O | 50 µM (active) | 
O=C(CCl)NCCN1C(=O)S/C(=C\c2cccnc2)C1=O |  | -1.45
O=C(O)CCCNC(=O)/C=C/c1ccco1 |  | -3.21
CCCCN(CC)CCNC(=O)CCC(=O)Nc1ccc2nc(N3CCN(C)CC3)cc(C)c2c1 |  | 18.5
CCn1c(C)nc2cc(C(=O)N/N=C/c3ccc(O)cc3)ccc21 | 81.6 µM (active) | 
COc1cc(/C=N\NC(=O)CNC(=O)C2COc3ccccc3O2)ccc1O (stereo not given) | 35.8 µM (active) | 
Cc1cc(C)c(C)c(OCCNCc2ccccc2)c1 |  | 20.3
O=C(N/N=C/c1ccc(O)cc1)c1csc2ccccc12 | 43.1 µM (active) | 
COc1cc(/C=N/NC(=O)C(=O)N2CCCC2)ccc1O | 40.8 µM (active) | 
COc1cc(/C=C/C(=O)OCC(=O)Nc2cc(S(=O)(=O)N3CCCCC3)ccc2C)ccc1O | 60.2 µM (active) | 
CCCCn1c(SCC(=O)c2ccc(O)c(O)c2)nc2ccsc2c1=O | 45.9 µM (active) | 
Cc1cc(C)c(S(=O)(=O)Nc2ccc(N(C)C)cc2)c(C)c1-n1cnnn1 | 44.4 µM (active) | 
Nc1ccccc1SSc1ccccc1N |  | -6.81
